Reference: the supplement of paper PMC12632987
Over roughly 4,500 sequences, “median log2 fold change of GCK-ALFA target abundance (FLAG IP / Myc IP barcode read proportion)” has its median near 0.078; the lowest 2% begin near -0.6. The sample as a whole holds a higher share of the lowest values than the screen did.

B1: GBRAP_52_5921 (protein)
chain: SDEEARALAEAILEAALAGREDELRALIKRLVEEKSLEEIKRVIEELARLTAELGPEHYDLFADIMDLLLDAAEEAGRDVEEVDYAIAEAAGLLYDAEQA
B2: GBRAP_160_4321 (protein)
chain: SALMEELKKEIEEIAEEAKELIEGESPEQRRTIVKVALGEILLLAIENPEISDELEDKIAEIADAAEAELDANPDLSEEEVKELLEKAVKEILELIEKEE
B3: GBRAP_160_3995 (protein)
chain: SEKKKKLLEKIKEILEETYELMKGESPEERLAIARVAAGDILLELFESELVSDETEEKIDEVLDEFVATVEANPDMSDEELKELLEETLEKIEKIIEENS
B4: GBRAP_160_4762 (protein)
chain: KEELKKLKEEIEEIFKEHIELLKEVPKEKAVTVVEGAMGEVLMLAFSSEAVSDELEEKIGEIMDEAVERAKENKDAPVEVHIKILEEAREKILELIEEEI
B5: GBRAP_52_6056 (protein)
chain: MEARIEALARAIAAAIAAGDLDAALALLREAIATLTPEEIRRTLQLAARLVAGLGEEAHERFVELLDEAHELMIEAGISEEEADIIVGDAEAALARAVAA
B6: GBRAP_117_2594 (protein)
chain: SATLEEVRKRVEELVERIRKALEEMKTLSEEERKRLREELLEEATKEVKEMLKLTDAETVEEFFAEALADLSPEERVEAYIIFEEALADAEDELKEEEEA
B7: GBRAP_128_3594 (protein)
chain: SVEEVRAYVREALAAMKEADAETRREIADALMERLLTLSDEEQRAAFETIEELLPELSAEDLDILADALREHRPRFSPEGANLAADVEVEALNEREELEE
B8: GBRAP_80_6786 (protein)
chain: MEEEIEKLIEEIEKKNPEVAKIIKEIVELLKEIGVPLEIIKEIVEVFLDALSLPKETQLKIAKEVLEEAKELSEYKDEFSPEDIGRMVLAEALTLVELAK
B9: GBRAP_83_6928 (protein)
chain: KEKIVVAANDDNIDEAFEAAIDLQKNEGYEVDVEVIITKEGFPKLKKAFEKMAKAGWNGTLDILAVGATKEEVEKLKAELEAIAKKYGVNVKINVTQVEP
B10: GBRAP_160_4685 (protein)
chain: SEKVEEAEEFLEEEFAEVVELFDEVTREELAAFVRVAFGEIILELEELGLLTDEVAEVIDEEEERIVDAILNDPNITKEEFAALLEEAAEEIVEELEEEA
B11: GBRAP_184_5239 (protein)
chain: MVLERTIKAENEEELREKMKEVMEEAEKKGAKVRLLIEVEKLTREKAETLAEMIKEMAAKGLLELVGVVSSEPISEEIVDLLVEAADEAGVKLVIAEPEI
B12: GBRAP_52_6331 (protein)
chain: SHEEVEKMAEELYKAIVAGKEEEAKKLAEEMVETLSSEEILEAARIVAERVAKEGDEVKVRAAEVFEYLAELVEEKRGDERTAAEILGIYATTLYAAEQA
B13: GBRAP_11_2762 (protein)
chain: MKEKYERLAELAERAAELVDRLLAEGVDDAELLAELERLLRELREETKKIGDKALEKDVEIAEELFRALQADPANAEAYARELRAQLRVLAGQYLLLAEE
B14: GBRAP_35_5533 (protein)
chain: NSDEEIAEMLLNTMEALVDALPDVSPEQQLALARHLIRLAEDFLELKTKSAELIKRLIEVLERAIELIKKSSLPPEQQEELIRELEELRERAKELLKEVE
B15: GBRAP_128_3244 (protein)
chain: SQEELLEEAKKLVDEIVEADVEEAKELTKKLIELMKKLNKESREEVADYLIEKLKELSAEKLEAVADTLRENRPKLDDYTAALVAGVEIEALELALEQEE
B16: GBRAP_128_3242 (protein)
chain: SQEELLEEAKKLIEEIVKADVETAKKLTEKLIELLKKLNDEAREEVAEYLEKELEKLSAEKLEAVADTLRENRPKLDPYTAALVAGVEIDALELALEKEE
B17: GBRAP_184_5275 (protein)
chain: KVIHVDIVAETGEEAIKEVKKAAEKAKKEGAKLKINILLENSSVEETIKLFELLKKLKEEGIIEDAVVGIENEKTEEEIDTLLKAADEAGVKLVLAISDE
B18: GBRAP_80_6828 (protein)
chain: AEKELEAVIKELAEVDPEIAKLVEEAIEIAKELGVPLEVLLRFAKAILELAKVDKEKALELVKELLEELKKAKEEGNRDEAIALLYDAESEALLAVEELE
B19: GBRAP_52_6260 (protein)
chain: MRERLRALVEEILELVKAGRLEEARALATELAETFNEEELEIFIEEAAELARRSSKEEVEDLIRMAELVAEALEEAGRPEELVSLFEARVYGAIYETEKR

target: GABARAP, O95166; test: median log2 fold change of GCK-ALFA target abundance (FLAG IP / Myc IP barcode read proportion) (log2 ratio); each designed protein is fused to an ALFA-tag nanobody in HEK293 cells to bring the named protein to FLAG-tagged glucokinase (GCK); Myc marks an untargeted standard; higher = target protein stabilised (more abundant); settings: target protein: 3xFLAG-MCP-GCK-ALFA reporter; HEK293 landing pad (RPLP)
Sequence (O95166 whole entry, the tested form may be a part): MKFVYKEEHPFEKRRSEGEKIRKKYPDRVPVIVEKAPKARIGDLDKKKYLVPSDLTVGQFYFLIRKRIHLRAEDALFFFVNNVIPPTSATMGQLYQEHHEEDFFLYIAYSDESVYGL
How it was run: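 The readout is target abundance, the per-binder median log2 ratio of FLAG to Myc barcode read proportions. It came from HEK293 landing-pad cells carrying a recombined ALFA-nanobody-fused binder library, induced with 2 μg mL^−1 doxycycline and transfected with a plasmid for a FLAG-tagged target and a Myc-tagged standard. After 48 h, lysates were immunoprecipitated with anti-FLAG and anti-Myc, and circular RNA barcodes were reverse transcribed, amplified and sequenced. Each barcode needed a proportion of at least 10^−7 in both replicates and each binder at least 3 barcodes per replicate, a pseudocount of 10^−6 was added, and the replicates were pooled.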

Binder | median log2 fold change
B1 | -0.394
B2 | -0.0253
B3 | -0.00842
B4 | 0.0708
B5 | -0.851
B6 | 0.152
B7 | -0.0656
B8 | -0.00858
B9 | 0.0213
B10 | -0.679
B11 | 0.163
B12 | 0.372
B13 | 0.183
B14 | -0.115
B15 | -0.658
B16 | -0.0414
B17 | -0.234
B18 | 0.0224
B19 | -0.0461
